The subject of test [1] is Wnt5a (protein binding on small-molecule microarray). Put plainly: Wnt5a binders on small-molecule microarray, primary screen, biophysical, 635/667 nm fluorescence (AID 1142).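 Also: fluorescence read at 667 nm with signal to noise per printed feature.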 The following applies: 635 nm fluorescence, higher = more signal.
A short description of test [2]: cell viability in Huh7 cells, primary screen, cytotoxicity control for HCV replication inhibitor project, CellTiter-Glo luminescence, basal, 48 h (AID 1143).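 Also: Huh7 hepatoma cells carrying a hepatitis C replication reporter with no stimulus; test concentration not given here.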 The settings on record: Huh7 HCV replicon, higher = more signal, called active from +8 up or from −8 down. Background: In ATP-based viability assays light output follows the ATP content of the culture.
Test [3] in a line: P. aeruginosa biofilm formation inhibitors, primary screen, PAO1 strain, BacTiter-Glo luminescence, LB-PBS (AID 1144). The following applies: 12 h, higher = more signal.
A short description of test [4]: CREB reporter modulators without forskolin, primary screen, cell-based, PC12, CRE-LacZ reporter, unstimulated (AID 1145). The settings on record: no forskolin, luminescence, 4.5 h, higher = more signal, called active from +8 up or from −8 down.
Test [5] in a line: CREB reporter modulators under forskolin, primary screen, cell-based, PC12, CRE-LacZ reporter, forskolin-stimulated (AID 1146).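 Also: PC12 cells with 6xCRE LacZ reporter stimulated by forskolin 10 µM; beta-galactosidase reporter signal reflecting CREB driven transcription.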 The settings on record: luminescence, 4.5 h, higher = more signal, called active from +8 up or from −8 down.
In test [6] the target is Streptavidin (Streptomyces avidinii) (UniProt P22629). In words: streptavidin binders on small-molecule microarray, primary screen, artefact control for SMM compound annotation, biophysical, 635/667 nm fluorescence (AID 1147).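 Also: signal reflects streptavidin binding to arrayed compounds as a control protein.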 The settings on record: streptavidin binding, higher = more signal.
Streptavidin (Streptomyces avidinii), sequence (P22629 whole entry, looked up): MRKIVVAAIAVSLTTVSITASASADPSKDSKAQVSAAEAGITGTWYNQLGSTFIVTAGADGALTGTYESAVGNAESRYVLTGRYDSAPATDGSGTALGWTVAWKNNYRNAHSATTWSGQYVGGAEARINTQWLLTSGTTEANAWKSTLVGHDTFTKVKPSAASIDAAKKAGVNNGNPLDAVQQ
A short description of test [7]: small-molecule binders of probe aInhba, primary screen, biochemical, small-molecule microarray, 635/667 nm fluorescence (AID 1148).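 Also: score merges 667nm spot fluorescence with signal-to-noise for antibody binding to printed compounds.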 The settings on record: higher = more signal.
The target in test [8] is Torsin-1A (Homo sapiens) (UniProt O14656). Put plainly: torsin A binders from cell lysate, primary screen, small-molecule microarray, wild-type, 635/667 nm (AID 1149). The settings on record: COS7 hTOR1A-WT lysate, 635 nm fluorescence, higher = more signal.
Torsin-1A (Homo sapiens), sequence (O14656 whole entry, looked up): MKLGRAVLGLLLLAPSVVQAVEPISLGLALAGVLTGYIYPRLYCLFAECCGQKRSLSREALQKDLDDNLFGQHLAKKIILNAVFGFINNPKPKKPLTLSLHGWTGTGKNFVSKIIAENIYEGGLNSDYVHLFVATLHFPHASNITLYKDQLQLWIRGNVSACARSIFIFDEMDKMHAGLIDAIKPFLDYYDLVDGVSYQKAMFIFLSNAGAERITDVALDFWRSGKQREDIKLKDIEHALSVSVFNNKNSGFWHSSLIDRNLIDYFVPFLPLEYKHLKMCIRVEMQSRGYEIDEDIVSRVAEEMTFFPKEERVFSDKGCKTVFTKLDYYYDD
The target is the same in test [9]. In words: small-molecule binders of mutant TOR1A in lysate, primary screen, cell lysate, small-molecule microarray, COS7 lysate, 635/667 nm fluorescence (AID 1150).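 Also: score pools 667 nm emission and signal to noise measuring lysate protein binding.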 The settings on record: COS7 hTOR1A mutant lysate, 635 nm fluorescence, higher = more signal.
Test [10] relates to Sonic hedgehog protein (Shh). Put plainly: small-molecule binders of Shh protein, primary screen, biochemical, small-molecule microarray, 635/667 nm fluorescence (AID 1151).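 Also: Shh protein binding to compounds spotted on small-molecule microarray slides; score combines spot fluorescence intensity with signal-to-noise across triplicate slides.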 The settings on record: small-molecule microarray binding, 635 nm fluorescence; higher = more signal.
A short description of test [11]: E. coli DRC41 culture turbidity changes, primary screen, E. coli filamentation inducer project, strain DRC41, OD650, 48 h (AID 1152).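 Also: E. coli MC1000 strain DRC41 lacking acrAB efflux pump and sulA.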 The settings on record: E. coli DRC41 (acrAB sulA), higher = more signal, called active from +8 up or from −8 down.
Test [12] can be described thus: small-molecule binders of probe aLefty1, primary screen, biochemical, small-molecule microarray, 635/667 nm fluorescence (AID 1153).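 Also: score merges spot fluorescence with signal-to-noise ratio from the scanned slide images.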 The following applies: higher = more signal.
Test [13] is described as follows: PSAC antagonists in infected red cells, primary screen, cell-based, P. falciparum Indochina, OD700, 1 h (AID 1154). The following applies: P. falciparum Indochina infected RBC osmotic lysis, higher = more signal, called active from +8 up or from −8 down.
Test [14] is described as follows: PSAC antagonists in infected red cells, primary screen, cell-based, P. falciparum Indochina, OD700, 2 h (AID 1155).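 Also: lysis reports solute entry through the parasite surface anion channel PSAC; channel blockers reduce lysis of infected cells.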 The settings on record: P. falciparum Indochina infected erythrocytes, osmotic lysis OD700; higher = more signal, called active from +8 up or from −8 down.
Test [15] is described as follows: osmotic lysis modulators in infected erythrocytes, primary screen, PSAC antagonist project, cell-based, P. falciparum Indochina, OD700, 3 h (AID 1156). The following applies: higher = more signal, called active from +8 up or from −8 down.
Test [16] can be described thus: PSAC antagonists in infected red cells, primary screen, cell-based, P. falciparum Indochina, OD700, 18 h (AID 1157). The following applies: P. falciparum Indochina infected erythrocytes, osmotic lysis OD700, 18 h; higher = more signal, called active from +8 up or from −8 down.
A short description of test [17]: modulators of S6 phosphorylation in cells, primary screen, cell-based, A549, cytoblot, luminescence, serum-stimulated (AID 1158).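 Also: serum-stimulated A549 lung adenocarcinoma cells; signal is phosphorylated S6 detected by cytoblot immunostaining with HRP secondary.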 The following applies: A549 phospho-S6 cytoblot, 5 h, higher = more signal.
Test [18] deals with NADPH oxidase 2 (Homo sapiens) (UniProt P04839). In words: NOX2-dependent H2O2 signal modulators, primary screen, NOX inhibitor project, cell-based, HEK293-NOX2, PMA-stimulated, Amplex Red fluorescence (AID 1159). Also: test concentration not given here. The following applies: 45 min, higher = more signal, called active from +8 up or from −8 down.
NADPH oxidase 2 (Homo sapiens), sequence (P04839 whole entry, looked up): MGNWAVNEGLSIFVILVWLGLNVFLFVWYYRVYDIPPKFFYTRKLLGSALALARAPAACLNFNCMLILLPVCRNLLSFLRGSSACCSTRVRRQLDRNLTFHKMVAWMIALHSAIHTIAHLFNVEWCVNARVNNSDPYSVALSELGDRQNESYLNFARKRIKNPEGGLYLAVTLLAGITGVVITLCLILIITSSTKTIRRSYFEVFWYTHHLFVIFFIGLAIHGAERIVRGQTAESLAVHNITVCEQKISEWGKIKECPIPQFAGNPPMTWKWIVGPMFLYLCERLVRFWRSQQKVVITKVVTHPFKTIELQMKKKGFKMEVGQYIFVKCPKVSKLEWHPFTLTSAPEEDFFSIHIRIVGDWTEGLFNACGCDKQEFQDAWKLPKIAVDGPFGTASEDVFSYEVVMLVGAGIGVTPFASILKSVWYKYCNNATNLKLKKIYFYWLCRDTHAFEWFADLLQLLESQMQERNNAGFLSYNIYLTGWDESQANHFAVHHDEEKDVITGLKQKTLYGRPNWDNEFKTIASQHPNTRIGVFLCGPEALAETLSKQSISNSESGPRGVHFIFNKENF
Test [19] addresses NADPH oxidase 4 (Homo sapiens) (UniProt Q9NPH5). In words: NOX4-dependent H2O2 signal modulators, primary screen, NOX inhibitor project, cell-based, HEK293-NOX4, tetracycline-induced, Amplex Red fluorescence (AID 1160). The following applies: 45 min, higher = more signal, called active from +8 up or from −8 down.
Test [20] has as its target NADPH oxidase 5 (Homo sapiens) (UniProt Q96PH1). Put plainly: NOX5-dependent H2O2 signal modulators, primary screen, NOX inhibitor project, cell-based, HEK293-NOX5, Amplex Red fluorescence (AID 1161). The following applies: HEK293-NOX5, ionomycin, 45 min, higher = more signal.

From PubChem BioAssay come the findings set out here.

Each structure is given as a SMILES string. Activity calls are given as the source filed them. Unless noted, no rule for the calls is given here.

NADPH oxidase 4 (Homo sapiens), sequence (Q9NPH5 whole entry, looked up): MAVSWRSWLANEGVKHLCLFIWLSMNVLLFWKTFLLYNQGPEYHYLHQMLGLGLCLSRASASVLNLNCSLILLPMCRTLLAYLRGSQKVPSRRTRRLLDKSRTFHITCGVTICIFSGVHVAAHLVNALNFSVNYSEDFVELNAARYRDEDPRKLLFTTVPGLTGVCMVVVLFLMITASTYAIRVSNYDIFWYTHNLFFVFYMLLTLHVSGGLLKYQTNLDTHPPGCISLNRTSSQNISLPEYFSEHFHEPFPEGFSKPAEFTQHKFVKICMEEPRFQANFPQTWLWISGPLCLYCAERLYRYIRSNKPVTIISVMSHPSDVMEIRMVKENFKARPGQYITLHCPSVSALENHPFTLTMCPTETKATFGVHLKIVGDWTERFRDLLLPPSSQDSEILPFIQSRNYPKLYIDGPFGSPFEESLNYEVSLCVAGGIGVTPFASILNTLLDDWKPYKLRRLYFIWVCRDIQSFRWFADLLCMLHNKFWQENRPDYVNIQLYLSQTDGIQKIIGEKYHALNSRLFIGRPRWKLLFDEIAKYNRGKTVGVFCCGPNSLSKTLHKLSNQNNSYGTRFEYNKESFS
NADPH oxidase 5 (Homo sapiens), sequence (Q96PH1 whole entry, looked up): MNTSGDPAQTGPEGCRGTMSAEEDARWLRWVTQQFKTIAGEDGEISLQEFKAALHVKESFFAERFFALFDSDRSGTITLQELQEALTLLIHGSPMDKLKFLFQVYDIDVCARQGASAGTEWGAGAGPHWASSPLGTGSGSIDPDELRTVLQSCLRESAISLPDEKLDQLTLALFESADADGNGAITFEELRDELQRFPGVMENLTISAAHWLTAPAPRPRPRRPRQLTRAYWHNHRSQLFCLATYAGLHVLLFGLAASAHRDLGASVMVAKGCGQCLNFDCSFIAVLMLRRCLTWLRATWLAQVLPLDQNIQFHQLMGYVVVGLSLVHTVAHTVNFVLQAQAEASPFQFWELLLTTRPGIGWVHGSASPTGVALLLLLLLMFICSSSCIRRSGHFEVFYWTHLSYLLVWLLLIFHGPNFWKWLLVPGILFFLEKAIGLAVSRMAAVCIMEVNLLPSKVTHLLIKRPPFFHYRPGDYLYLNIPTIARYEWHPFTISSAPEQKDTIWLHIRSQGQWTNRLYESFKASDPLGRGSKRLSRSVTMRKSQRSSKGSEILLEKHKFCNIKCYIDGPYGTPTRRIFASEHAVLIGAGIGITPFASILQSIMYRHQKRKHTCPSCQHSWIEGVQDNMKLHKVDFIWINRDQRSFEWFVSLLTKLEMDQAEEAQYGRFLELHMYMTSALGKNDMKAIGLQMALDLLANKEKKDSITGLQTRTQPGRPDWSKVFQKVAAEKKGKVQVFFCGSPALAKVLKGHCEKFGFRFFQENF

As to `COC(=O)CC=C[C@@H](C)[C@@H](C=NOC[C@@H](O)COCc1ccco1)NS(=O)(=O)c1ccc(C)cc1`, the composite z-score in test [1] is 0.102; in test [6], -0.601; in [7] it was -0.209; in the test with Torsin-1A (Homo sapiens) [8], 1.11; in the test with Torsin-1A (Homo sapiens) [9], 1.24; in test [10], 1.89. This compound also came in with a composite z-score in test [12] of -0.186. Besides, the z-score was 0.0032 (inactive) in test [2]; 0.91 (inactive) in test [3]; -0.715 (inactive) in test [4]; -0.0491 (inactive) in test [5]; 0.132 (inactive) in [11]; 1.25 (inactive) in test [13]. In addition, the z-score was 0.418 (inactive) in test [14]; 0.0934 (inactive) in [15]; 0.391 (inactive) in test [16]; -0.689 in test [17]; 0.017 (inactive) in test [18]; -0.202 (inactive) in test [19]. Further, in [20], the z-score was -0.106.
In the case of `CCOC(=O)NN=C1C[C@@H](O)[C@@H](O)[C@@H]2[C@@H]3C(=O)N(c4ccc(F)cc4F)C(=O)[C@@H]3CC[C@H]12`, the composite z-score in [1] was 0.199; in test [6], -0.0442; in [7], -0.0962; with Torsin-1A (Homo sapiens) [8], 0.49; with Torsin-1A (Homo sapiens) [9] it was 0.381; in test [10] it was 0.404. Besides, in test [12], the composite z-score is -0.0106. Besides, the z-score in test [2] was -4.03 (inactive); in test [3], -1.05 (inactive); in test [4], -0.296 (inactive); in [5], 0.409 (inactive); in [11], -0.57 (inactive); in test [13], 1.03 (inactive). The z-score in test [14] is -1.41 (inactive); in [15], 0.465 (inactive); in test [16], -1.75 (inactive); in [17], 0.245; in test [18], -4.88 (inactive); in test [19], -1.81 (inactive). Further, the z-score in test [20] was -0.472.
On to `CCOC(=O)[C@H](CC(C)C)NC(=O)CCC1CC(OC(=O)NCCc2ccc(F)cc2)CC2(CCCC(COC(=O)NCCOC)O2)O1` (stereo not given in full), for which the composite z-score was 0.441 in test [1]; 0.581 in test [6]; -0.215 in [7]; 0.441 in the test with Torsin-1A (Homo sapiens) [8]; 0.259 with Torsin-1A (Homo sapiens) [9]; 1.53 in test [10]. Also, the composite z-score in [12] was -0.198. Further, the z-score in test [2] is -0.127 (inactive); in test [3], 0.045 (inactive); in [4], 0.198 (inactive); in test [5] it was 0.0489 (inactive); in test [11], -1.39 (inactive); in [13], 3.18 (inactive). The z-score in test [14] is 0.621 (inactive); in [15] it was 0.0768 (inactive); in test [16], -0.0213 (inactive); in test [17], -0.474; in test [18] it was -0.25 (inactive); in test [19] it was 0.998 (inactive). The compound also displayed a z-score in test [20] of 1.19.
As for `C=C(C)C(=O)OC[C@H]1CN2[C@@H](CC[C@@H](C)[C@@H]2c2ccc(Br)cc2)C(=O)O1`, the composite z-score in test [1] is -0.219; in test [6] it was 0.0906; in test [7] it was -0.154; in the test with Torsin-1A (Homo sapiens) [8] it was 0.334; with Torsin-1A (Homo sapiens) [9] it was 0.0188; in [10] it was 0.0827. Besides, the composite z-score in test [12] is -0.143. The z-score in test [2] was 0.411 (inactive); in [3] it was -0.694 (inactive); in test [4], -0.654 (inactive); in test [5], -0.777 (inactive); in test [11] it was -1.41 (inactive); in test [13] it was 3.08 (inactive). In addition, the z-score in test [14] was -0.0269 (inactive); in [15] it was -0.691 (inactive); in [16], -0.196 (inactive); in test [17] it was 0.861; in [18], -1.81 (inactive); in test [19], 0.0898 (inactive). Also, in test [20], the z-score was -1.61.
For the compound `CC(C)CON=C1C[C@@H](O)[C@@H](O)[C@@H]2[C@@H]3C(=O)N(Cc4ccccc4)C(=O)[C@@H]3CC[C@H]12`, the composite z-score in test [1] was 0.0659; in [6], -0.682; in test [7] it was -0.212; with Torsin-1A (Homo sapiens) [8], 0.0783; with Torsin-1A (Homo sapiens) [9], 0.208; in test [10], 0.503. Further, the composite z-score in test [12] is -0.249. Further, the z-score in test [2] was -1.75 (inactive); in [3], -1.46 (inactive); in test [4] it was -0.0223 (inactive); in test [5], 0.627 (inactive); in [11], -1.41 (inactive); in test [13], 1.12 (inactive). Besides, the z-score in test [14] was -1.19 (inactive); in [15], 0.99 (inactive); in test [16] it was -1.6 (inactive); in test [17], 0.0105; in test [18], 1.48 (inactive); in test [19], 0.209 (inactive). In test [20], this compound had a z-score of 0.588.
For `CC(C)(C)N1C(=O)[C@H]2[C@@H]3C(=CC[C@H]2C1=O)C(=O)[C@H]1O[C@H]1[C@H]3O`, the composite z-score in test [1] was -0.264; in test [6], -0.5; in test [7] it was -0.127; with Torsin-1A (Homo sapiens) [8], 1.84; with Torsin-1A (Homo sapiens) [9], -0.0252; in [10] it was 0.981. In test [12], the composite z-score was -0.328. Besides, the z-score is -6.85 (inactive) in [2]; 0.652 (inactive) in test [3]; -0.748 (inactive) in test [4]; -3.08 (inactive) in [5]; -0.537 (inactive) in test [11]; -0.23 (inactive) in test [13]. For the same compound, the z-score was -1.7 (inactive) in test [14]; 0.0794 (inactive) in test [15]; -2.24 (inactive) in [16]; 0.495 in test [17]; -0.593 (inactive) in test [18]; -0.168 (inactive) in test [19]. The same compound returned a z-score in [20] of 1.22.
